The panel holds about 79,000 compounds, 15% with a hit somewhere; the sample as a whole holds those more often. Cut-off read from the data, not from the text of the source: active = growth inhibition above about 70%; inactive = the rest. Where a SMILES comes first, the peptide text is derived from it. Bridges are numbered along the chain shown (N, C = ends).
Tests used:
[1] = NCI Yeast Anticancer Drug Screen. Data for the rad50 strain (AID 155);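 note: 0% = growth of vehicle-only cultures of the same strain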; conditions: S. cerevisiae rad50 strain growth inhibition; at 50.0 µM; active compounds read high
Outline: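 Growth of the mutant yeast was measured after compound exposure and referenced to vehicle-treated cultures.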

[2] = NCI Yeast Anticancer Drug Screen. Data for the mec2-1 strain (AID 157); conditions: S. cerevisiae mec2-1 strain, at 50.0 µM, active compounds read high
Outline: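 Using mec2-1 yeast: add compound, measure growth, express inhibition versus vehicle-treated cultures.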

[3] = NCI Yeast Anticancer Drug Screen. Data for the sgs1 mgt1 strain (AID 161);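 note: 0% = growth of cultures given vehicle only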; conditions: S. cerevisiae sgs1 mgt1 strain, at 50.0 µM, active compounds read high
Outline: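 Compounds are added to genetically altered yeast, and growth is compared with cultures given vehicle alone to give percent inhibition.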

[4] = NCI Yeast Anticancer Drug Screen. Data for the cln2 rad14 strain (AID 165);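 note: 0% = growth equal to vehicle treated cultures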; conditions: S. cerevisiae cln2 rad14 strain, at 50.0 µM, active compounds read high
Outline: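 Yeast strain cln2 rad14, bearing defects in cell cycle control and DNA repair, serves as the test system; values reflect growth inhibition compared with vehicle.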

[5] = NCI Yeast Anticancer Drug Screen. Data for the bub3 strain (AID 167); conditions: S. cerevisiae bub3 mutant strain, at 50.0 µM, active compounds read high
Outline: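 Whole-cell yeast assay. The mutant strain was incubated with compounds, and growth inhibition was determined by comparison with vehicle-treated cells.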

[6] = NCI Yeast Anticancer Drug Screen. Data for the mlh1 rad18 strain (AID 175); conditions: S. cerevisiae mlh1 rad18 strain growth inhibition; at 50.0 µM; active compounds read high
Outline: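 Steps: expose repair-defective yeast to compound; measure growth; express inhibition against vehicle-treated controls.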

Measured: growth inhibition

CC1CC/C(=C\c2ccccc2)C(=O)/C1=C/c1ccccc1 (stereo unspecified)
inactive: [1] 22.2% | [2] -11.1% | [3] 13.8% | [4] 9.45% | [5] 30.2% | [6] 28.8%

COc1ccc(/C=C/C(=O)c2c(-c3ccccc3)nn(C)c(=O)c2N2CCCC2)cc1
inactive: [1] -23.8% | [2] -20.3% | [3] -33.2% | [4] -24.4% | [5] -11.2% | [6] -34.1%

CSCCC(N)C(=O)NCCS(=O)(=O)O (stereo unspecified)
inactive: [1] -22.4% | [2] 1% | [3] 14.8% | [4] -8% | [5] 17.1% | [6] 8.25%

COc1ccc(NC2CC(C)N(C(=O)c3ccccc3)O2)cc1 (stereo unspecified)
inactive: [1] -42.1% | [2] -37.2% | [3] -19.1% | [4] 12.3% | [5] -21.6% | [6] -19.2%

Cc1cccc(Nc2nc(NNC(=O)Cc3ccccc3)nc(NNC(=O)c3ccncc3)n2)c1
inactive: [1] 17.4% | [2] -12.9% | [3] 42.2% | [4] 33.4% | [5] 22.6% | [6] 18.8%

CCOc1ccccc1NC(C)=O
inactive: [1] -6.5% | [2] 6.1% | [3] 2.2% | [4] -13.4% | [5] -14.6% | [6] -0.75%

Nc1ccnc(Sc2ncccc2[N+](=O)[O-])n1
inactive: [1] 1.2% | [2] -8.15% | [3] -5.75% | [4] -47.8% | [5] 7.8% | [6] 1.3%

O=C1OC(c2cccc(Cl)c2)=N/C1=C\c1ccc(O)cc1
inactive: [1] 15.8% | [2] 9.85% | [3] 15.6% | [4] 8.35% | [5] 1.45% | [6] -3.2%

NC(=O)CC(NC(=O)OCc1ccccc1)C(N)=O (stereo unspecified)
inactive: [1] 8.6% | [2] 8.4% | [3] -11.2% | [4] -12.4% | [5] 10.8% | [6] -14.6%

O=COCCOC=O
inactive: [1] 19.9% | [2] 5.55% | [3] -23.6% | [4] 20.6% | [5] 10.2% | [6] 14.2%

CCc1cc(CCC(=O)Nc2ccccc2[N+](=O)[O-])[nH]c(=S)n1
inactive: [1] -10.6% | [2] -20.8% | [3] 11.3% | [4] 12% | [5] -14.3% | [6] -11.2%

COC(=O)C1CCC(=O)NCCCCC(NC(=O)C(N)CC(=O)O)C(=O)N1 (stereo not drawn) (H-Asp-Lys-Glu-OMe; lactam 2-3; configuration not given here)
inactive: [1] 5.4% | [2] 4% | [3] 11.3% | [4] -1.9% | [5] 15.1% | [6] -27.9%

CC(C)CC(Nc1ccc2ccccc2c1)C(N)=O (stereo unspecified)
inactive: [1] -6.9% | [2] -44.4% | [3] 10.2% | [4] 8.65% | [5] 10.8% | [6] -3.4%

O=[N+]([O-])c1ccc(-c2csc3nc(-c4ccccc4)nn23)cc1
inactive: [1] -0.5% | [2] -31.2% | [3] -29.9% | [4] 10.4% | [5] -28.2% | [6] -23.2%

Cc1nc(N)nc(N)c1N1CCN(c2ccc(C(=O)NC(C(=O)O)C(=O)O)cc2)CC1
inactive: [1] -4.8% | [2] -15.6% | [3] -25.8% | [4] 4.55% | [5] -38.2% | [6] -37.8%

CCC(C)C1CCCCC1 (stereo unspecified)
inactive: [1] -13% | [2] -15.9% | [3] -3.35% | [4] 3.85% | [5] -12.8% | [6] 0.75%

Nc1ccc(NC(=O)Nc2ccc(N)cc2)cc1
inactive: [1] 24.5% | [2] 4.3% | [3] 16.8% | [4] 9.15% | [5] 10.8% | [6] 20.4%

CC(C)(C)NC(=O)NCC1CCCC1NC(=O)NC(C)(C)C (stereo unspecified)
inactive: [1] 1.45% | [2] -4.95% | [3] 3.65% | [4] -5.45% | [5] 7.35% | [6] -10.4%

CSc1nnc2c3ccccc3ccn12
inactive: [1] 4.9% | [2] 11.6% | [3] -2.25% | [4] -3.3% | [5] -14.1% | [6] 52.5%

CC(=O)Oc1nnc(OC(C)=O)c2cc(N)ccc12
inactive: [1] -13.3% | [2] -18.3% | [3] 4.45% | [4] -1.2% | [5] 9.9% | [6] 0.75%

CC(=O)c1cccc(NC(=O)C(=O)C(C(=O)NN)c2ccccc2)c1 (stereo unspecified)
inactive: [1] 11.4% | [2] 11.1% | [3] -5.2% | [4] 4.2% | [5] 23% | [6] 15.9%

Source: PubChem BioAssay (NCI)
